Experimental data from PubChem BioAssay AID485270 (The Scripps Research Institute Molecular Screening Center, 2010).
Out of some 330,000 compounds screened, about 5,800 (1.8%) were called active. This is one part of a sample in which actives are shown more often than they occur. Rule as the data show it: active = inhibition mostly above about 38% (no sharp cut-off); inactive = mostly below about 40%.

biological target: Orexin/Hypocretin receptor type 1 (Homo sapiens) (UniProt O43613); experiment: blocks the human orexin 1 receptor (AID 485270); conditions: OX1R-expressing cells, FRET antagonist read-out; at 6.6 µM; stronger effect = higher value;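 also: 0% = agonist challenge alone and 100% = reference antagonist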
Sequence (O43613 whole entry, looked up): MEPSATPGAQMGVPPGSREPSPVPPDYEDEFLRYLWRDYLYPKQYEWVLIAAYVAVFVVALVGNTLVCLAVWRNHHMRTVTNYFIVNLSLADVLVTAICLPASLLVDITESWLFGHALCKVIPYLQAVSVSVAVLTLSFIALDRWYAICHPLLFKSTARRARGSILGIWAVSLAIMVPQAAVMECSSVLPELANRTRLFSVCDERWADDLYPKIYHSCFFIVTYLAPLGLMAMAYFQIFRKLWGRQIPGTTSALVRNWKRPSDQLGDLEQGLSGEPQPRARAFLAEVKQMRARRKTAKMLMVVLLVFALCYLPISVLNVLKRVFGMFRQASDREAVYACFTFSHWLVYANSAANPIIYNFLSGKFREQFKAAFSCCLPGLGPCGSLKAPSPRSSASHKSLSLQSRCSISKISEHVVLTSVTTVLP

inhibition, active:
N#Cc1c(NCCO)ccc([N+](=O)[O-])c1NCCO 49.8%
O=C(Nc1nnc(-c2ccccc2)o1)c1cc(-c2cccs2)nc2ccccc12 88.8%
Cc1[nH]n(C)c(=O)c1N=Nc1ccc(S(C)(=O)=O)cc1 75.9%
CC1CN(C(=O)c2ccc([N+](=O)[O-])s2)CC(C)O1 (centres undefined) 49.6%
Cc1cc(NC(=O)CSc2nccn2-c2ccc([N+](=O)[O-])cc2)no1 70.4%
COc1ccc(-n2c(C)cc(C(=O)CSc3nnc(-c4cccs4)o3)c2C)cc1 39.4%
Cc1ccnc(Nc2nc3ccccc3s2)n1 55.2%
O=C(N/N=C/c1sc(N2CCCCC2)nc1-c1cccs1)c1cccnc1 111%
Cc1oc2cc([N+](=O)[O-])c(O)c([N+](=O)[O-])c2c1C(=O)c1ccc(Br)cc1 67.5%
CC(=O)c1cccc(NC(=O)C2CCCN2S(=O)(=O)c2cccc3nsnc23)c1 (centres undefined) 110%
COc1ccccc1NC(=O)C1CCCN1S(=O)(=O)c1ccc(Cl)cc1 (centres undefined) 62.4%
Cc1cccc(NC(=O)Nc2cccc(Oc3c(F)c(F)c(F)c(F)c3F)c2)c1 45.9%
CC(C)(C)NC(=O)Cn1cnc2cc([N+](=O)[O-])ccc2c1=O 132%
Cc1nn(-c2ccc([N+](=O)[O-])cc2)c(N)c1-c1ccccc1 62.8%
Cc1cc(C)cc(NC(=O)C2CCCN2S(=O)(=O)c2cccc3cccnc23)c1 (centres undefined) 89.3%

inhibition, inactive:
Cc1csc2nc(COC(=O)c3cccc(N(C)C)c3)cc(=O)n12 13.4%
CN(CC(=O)O)S(=O)(=O)c1ccc2oc3ccccc3c2c1 7.24%
CCOC(=O)C1CCCN(C(=O)CSc2nnc3nc(C)cc(C)n23)C1 (centres undefined) 0.28%
CCOC(=O)C1=CN(Cc2ccc(Br)cc2)S(=O)(=O)NC1C (centres undefined) 8.5%
CC(NC(=O)c1ccccc1SCC(=O)N1CCCC1)c1ccccc1 (centres undefined) 6.4%
O=C1c2ccccc2[C@@H]2C[C@@H](O)[C@H](Nc3ccccc3Cl)CCN12 7.11%
O=C(O)C1CCCN(S(=O)(=O)c2cccc3cccnc23)C1 (centres undefined) 4.71%
CC(=O)Nc1ccc(/C=N/NC(=O)c2cccs2)cc1 18.1%
CCn1nnc2cc(C(=O)Nc3ccc(C(=O)OC(C)C)cc3)ccc21 16.8%
CCOc1cc(/C=C2\SC(N3CCCCC3)=NC2=O)ccc1O 25.6%
COc1ccc(NC(=O)CS(=O)(=O)c2ccccc2)cc1 -4.46%
CC(C)(C)OC(=O)C[C@@H]1C/C=C\C[C@@H](CC(=O)N[C@H](CO)Cc2ccccc2)C(=O)NCCOC1=O 5.83%
O=C(COC(=O)c1ccc(O)cc1O)c1ccc2c(c1)OCCO2 9.27%
CCOC(=O)C1=CN(Cc2ccc(Br)cc2)S(=O)(=O)N(C)C1C (centres undefined) 6.18%
CCCc1cc(=O)[nH]c(SCC(=O)Nc2ccc(C(=O)Nc3ccccc3OC)cc2)n1 14.2%
COc1cc(OC)cc(C(=O)N[C@H](C(=O)NNC(=O)c2ccc(Br)cc2)C(C)C)c1 6.01%
CC1CCCCC1NC(=O)Cn1cnc2c1c(=O)n(C)c(=O)n2C (centres undefined) 4.33%
Cc1cc(-c2ccc(C)c(S(=O)(=O)Nc3ccc(S(N)(=O)=O)cc3)c2)on1 14.9%
O=C(COC(=O)c1ccc(F)cc1)Nc1ccc2c(c1)OCO2 7.07%
C=C1c2cccc(OC)c2O[C@H](C(=O)OCC)[C@@H]1CCCCCC 1.8%
CCOCN(C(=O)Cn1c(C(C)O)nc2ccccc21)c1c(C)cccc1CC (centres undefined) 24%
Cc1cccc(-c2nnc(SCC(=O)O)n2Cc2ccccc2)c1 -2.09%
COc1ccc(C(=O)Nc2cc(S(=O)(=O)N3CCCC3)ccc2Cl)cc1 16.2%
O=C(Nc1cccc(NC(=O)c2cccc(F)c2)c1)c1ccccc1 16.8%
COc1cc(/C=C/C(=O)OCC(=O)NC2CC2)cc(OC)c1OC 3.2%
COc1cc(OC)c(C(=O)NNC(=O)c2ccccc2-n2cccc2)cc1OC 10.5%
CCn1c(O)c(N=NC(=O)c2cccc(S(=O)(=O)N3CCCCC3)c2)c2ccccc21 11%
Cc1noc(C)c1S(=O)(=O)N(C)C[C@H]1Oc2ccc(NC(=O)C3CC3)cc2C(=O)N([C@H](C)CO)C[C@@H]1C 3.87%
O=C(Nc1ccc(Br)cn1)c1ccc([N+](=O)[O-])cc1Cl 13.9%
CCOC(=O)CSc1ccccn1 2.08%
CCSc1nsc(NC(=O)Nc2ccccc2OC)n1 6.99%
CC1O[C@H](OC2C(COC3OC(CO)C(O)[C@H](O)C3O)OC(OC3CC[C@]4(C)C(CC[C@@]5(C)[C@@H]4C=C[C@]46OC[C@@]7(CCC(C)(C)C[C@H]74)C(O)C[C@@]56C)C3(C)C)C(O)C2O)C(O)C(O)C1O (some centres undefined) 0.25%
O=C(O)c1ccc(NS(=O)(=O)c2ccc3c(c2)C(=O)c2cc(S(=O)(=O)Nc4ccc(C(=O)O)cc4)ccc2-3)cc1 18.6%
CCCCNc1c(-c2ccc(OC)c(Sc3ccc(OC)cc3)c2)nc2ccc(Cl)cn12 13.3%
COc1cc2ccccc2cc1C(=O)Nc1ccncc1 17.8%
Cc1ccc2c(c1)C(c1ccccc1)N(C(=O)c1ccc(S(=O)(=O)N3CCOCC3)cc1)CC(=O)N2 (centres undefined) 7.06%
CCCCN(C)CCNC(=O)C1CCCN(S(=O)(=O)c2cccc3nsnc23)C1 (centres undefined) 26.9%
COc1ccc(C)cc1NC(=O)CCS(=O)(=O)c1cccc2nonc12 48.1%
C[C@@H]1CN([C@@H](C)CO)C(=O)c2cccc(NS(=O)(=O)c3ccc(F)cc3)c2O[C@H]1CN(C)C(=O)NC1CCCCC1 11.9%
COc1cccc(/C=N/Nc2ncc(C(F)(F)F)cc2Cl)c1O 9.55%
COc1ccc(S(=O)(=O)N2CCOCC2)cc1NC(=O)CSc1nnc(NC2CC2)s1 5.24%
O=C(C1CCCO1)N1CCC(c2nc3ccccc3[nH]2)CC1 (centres undefined) -1.4%
COc1cc(NC(=O)COC(=O)c2cc(S(=O)(=O)N3CCOCC3)ccc2F)cc(OC)c1 15.3%
O=C(NNC(=O)C1CCCC1)c1ccc(F)cc1 7.91%
O=[N+]([O-])c1cc(C(F)(F)F)ccc1NN=C1CCCC1 9.21%
C#CCOCCOCCOCCNc1nc(N2CCN(C(=O)[C@H](CO)n3cc([C@@H](N)C(C)C)nn3)CC2)nc(N2CCN(C(=O)[C@H](CCC(=O)O)n3cc([C@@H](N)[C@H](C)CC)nn3)CC2)n1 3.25%
CC[C@@H]1CCCCc2ccccc2[C@@H](C(=O)C[C@H](O)CC(C)=O)OC1=O 5.92%
C[C@@H]1C(c2ccc(F)cc2)=NN(c2ccc(Br)cc2)[C@H]1C(=O)N1CCOC1=O 13.5%
C/C(N)=C(/C#N)C(=O)COC(=O)c1cc(-c2ccccc2)nc2ccc(Br)cc12 8.99%
Cc1cccc(N(CC(=O)N=Nc2c(O)[nH]c3ccccc23)S(C)(=O)=O)c1C 5.48%
COc1ccc(-c2noc(CCCC(=O)NC3CCCC3)n2)cc1OC 14.1%
N#C/C(=C\c1ccc(-c2cccc([N+](=O)[O-])c2)o1)C(=O)NCCN1CCOCC1 43.6%
COc1cc(C(=O)OCc2ccc([N+](=O)[O-])cc2)cc(OC)c1OC 14.5%
CSc1nsc(NC(=O)Nc2ccccc2)n1 19.6%
Cc1c(C(=O)N2CC(C)OC(C)C2)sc2nc(-c3ccccc3)cn12 (centres undefined) 19.5%
Cc1c(NC(=O)Nc2ccccc2Cl)sc(=S)n1C 12.2%
CN(CCc1ccccc1)C(=O)c1cccc(NC(=O)Cc2ccc([N+](=O)[O-])cc2)c1 14.3%
COc1ccc2[nH]c3c(c2c1)CCN1C(=O)C(CC(=O)NCCCN(C)C)C[C@H](C(=O)N2CCOCC2)[C@@]31CCC1CCCC1 (some centres undefined) -1.98%
Cc1cccc(NC(=O)c2sc3nc(N4CCOCC4)c4c(c3c2N)CCCC4)c1 4.35%
CCCCNS(=O)(=O)CCNCc1ccccc1OC 5.19%
COc1ccc(CCNC(=O)COC(=O)c2cnc(Cl)c(Cl)c2)cc1 8.28%
Cc1ccc(C)c(NC(=O)COC(=O)c2nn(C)c(=O)c3ccccc23)c1 4.64%
CN(c1ccccc1)S(=O)(=O)c1ccc(C(=O)N2CCN(c3ccccc3Cl)CC2)cc1 9.4%
CCc1noc(C)c1C(=O)Nc1nc2ccc(OC)cc2s1 25.1%
COc1ccc(S(=O)(=O)N2CCN(CC(=O)N3CCOCC3)CC2)cc1OC 7.86%
COc1ccc(/C(O)=C2/C(=O)C(=O)N(CCCN(C)C)C2c2ccccc2)cc1OC (centres undefined) 4.51%
C=CCn1c(SCn2nnc3ccccc3c2=O)nnc1-c1ccc(Cl)cc1 25%
C[C@H](CO)N1C[C@H](C)[C@@H](CN(C)C(=O)NC2CCCCC2)Oc2ccc(NC(=O)c3ccncc3)cc2C1=O 1.49%
Cc1ccc(S(=O)(=O)NCC(C)NS(C)(=O)=O)cc1 (centres undefined) 4.32%
CC(C)N(C(=O)[C@H]1C[C@H](CC(=O)NCCC2=CCCCC2)C(=O)N2CCc3c([nH]c4cc(CCC(=O)N(C)C)ccc34)[C@]12C)C(C)C 10.8%
COc1ccccc1C(=O)NCC(=O)OCC(=O)NNC(=O)c1ccc(Br)cc1 2.31%
COc1ccc(C(=O)COC(=O)C(O)c2ccccc2)c(OC)c1 (centres undefined) 3.45%
COc1cc(C(=S)N2CCOCC2)cc(OC)c1OC(=O)c1cc([N+](=O)[O-])cc([N+](=O)[O-])c1 66.5%
CCCCC[C@@H]1C=C(C(=O)O)[C@H](c2ccc(C#N)cc2)N1S(=O)(=O)c1ccc(C)cc1 10.8%
